Test results published in PubChem BioAssay AID1159580 (chemical genetic matrix, 2015).
The campaign covered roughly 5,500 compounds. About 2,000 (36%) were called active. Another 18% or so got no clear call; they are omitted. Cut-off read from the data, not from the text of the source: active = normalized growth mostly below about 0.91 (no sharp cut-off); inconclusive = no clear call, values can overlap the other calls; inactive = mostly above about 0.92. This is one part of the list.

Experiment: chemical genetic growth profiling, strain panel (AID 1159580);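 note: tested at 20 µM; growth read once vehicle control cultures reached saturation at 30 °C; 1 = growth at the plate median or of vehicle wells; lower values mean less growth of the strain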
Conditions: S. cerevisiae deletion strains, growth OD

Measured: normalized growth

COc1ccc(-c2cc(=O)c3c(OC)c(OC)c(OC)cc3o2)cc1OC
inactive: locus YHR030C, strain SLT2, active compounds read low 1.03 | locus YHR079C, strain IRE1, active compounds read low 1.02 | locus YJL095W, strain BCK1, active compounds read low 0.974 | locus YJR066W, strain TOR1, active compounds read low 0.99 | locus YLR113W, strain HOG1, active compounds read low 0.968 | locus YNL183C, strain NPR1, active compounds read low 0.936 | locus YOR231W, strain MKK1, active compounds read low 1.02 | locus YPL256C, strain CLN2, active compounds read low 1
